The nature of experiment [1]: Nuclear factor erythroid 2-related factor 2/antioxidant responsive element (Nrf2/ARE) small molecule agonists: qHTS cell viability counter screen in human keratinocytes (AID 1919968; active = well fitted curve in the direction sought with a large enough effect in the repeat runs; an effect the other way counts as inactive or inconclusive; note: nearly all actives have a fitted effect of over 55% in size; note: potency is the fitted concentration of half-maximal effect). The gist of the method:
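Cells of the KeratinoSens line were plated at 1,500 per well and left for 5 h before compound transfer from DMSO stocks. After a 23 h incubation (37 C, 5% CO2), CellTiter-Fluor was added. Signal was taken as fluorescence intensity 1 h later.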
A general note: Quantitative high-throughput screening tests each substance at several concentrations.

The nature of experiment [2]: Nuclear factor erythroid 2-related factor 2/antioxidant responsive element (Nrf2/ARE) small molecule agonists: luciferase reporter gene qHTS assay in human keratinocytes (AID 1919969). Note: nearly all actives have a fitted effect of over 35% in size. Note: potency is the fitted concentration of half-maximal effect. In general terms: A reporter such as luciferase makes a cellular process visible.
Experiment [3] concerns the target KiSS-1 receptor (Homo sapiens) (UniProt Q969F8). The experiment is described as follows: Human kisspeptin (KISS1R) small molecule agonists, calcium flux assay in KISS1R-HEK293 cells (AID 1920064; active = well fitted curve in the direction sought with a large enough effect in the repeat runs; an effect the other way counts as inactive or inconclusive). In a few lines:
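Cell line: HEK293, stable human KISS1R. Dye loading 1 h at 37 C after 18 h culture. Read: kinetic fluorescence, 480/540 nm, 3 min at 1 s intervals.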
(In general: A change in cytosolic calcium serves as a functional read-out for many receptors and channels.)

Experiment [4] is described as follows: G protein-coupled receptor (GPCR) small molecule agonists, calcium flux assay: HEK293 wild type cell line counter screen (AID 1920065). In a few lines: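 Tox21 10K compounds, 15 concentrations each in triplicate, pin-transferred in DMSO onto dye-loaded cells; kinetic read at 480/540 nm for 3 min, 1 s intervals.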
The nature of experiment [5]: p53 small molecule agonists, cell-based qHTS assay with human liver microsomes (AID 1963577). In a few lines:
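Cells carrying a p53-responsive bla reporter were rested 5 h (37 C, 5% CO2) before compound transfer. Human liver microsomes plus NADPH, 0.5 mg/mL final apiece, supplied metabolism during the 16 h 37 C exposure.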

The nature of experiment [6]: p53 small molecule agonists, cell-based qHTS assay with rat liver microsomes (AID 1963578). The gist of the method: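 Fluorescence from a beta-lactamase reporter under a p53 response element was measured after cells had been incubated 16 h at 37 C with test compound and rat liver microsomes plus NADPH (0.5 mg/mL final each).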
The nature of experiment [7]: p53 small molecule agonists, cell-based qHTS assay with human liver microsomes: qHTS cell viability counter screen (AID 1963579). Note: nearly all actives have a fitted effect of over 45% in size. In a few lines: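 Seed p53RE-bla cells at 4,000 per well; incubate 5 h at 37 C; add compound, human liver microsomes and NADPH; incubate 16 h at 37 C; add CellTiter-Glo; after 30 min at room temperature, read luminescence.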
A short description of experiment [8]: p53 small molecule agonists, cell-based qHTS assay with rat liver microsomes: qHTS cell viability counter screen (AID 1963580). Note: nearly all actives have a fitted effect of over 45% in size. In a few lines: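 Cytotoxicity counter screen: intracellular ATP read by CellTiter-Glo luminescence in the p53 reporter wells. HCT-116 p53RE-bla cells were treated for 16 h at 37 C alongside rat liver microsomes and NADPH, each 0.5 mg/mL final.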

Experiment [9] in a line: p53 small molecule agonists, cell-based qHTS assay: qHTS cell viability counter screen (AID 1963581). Note: nearly all actives have a fitted effect of over 45% in size. The gist of the method: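 ATP content measured by luminescence in HCT-116 p53RE-bla cells treated 16 h at 37 C, same wells as the reporter screen.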
A short description of experiment [10]: p53 small molecule agonists, cell-based qHTS assay (AID 1963582; active = well fitted activation curve with a large enough effect in the signal ratio in the repeat runs, not every such curve was filed as active; the % refers to the signal ratio). In a few lines:
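16 h compound exposure (37 C) of p53 response element–bla cells, preceded by 5 h recovery at 37 C/5% CO2; read-out via LiveBLAzer B/G FRET substrate, 2 h RT, fluorescence intensity.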

Experiment [11] in a line: cAMP Responsive Elements (CRE) small molecule agonists, cell-based qHTS assay (AID 1963590). The gist of the method:
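HEK 293T cells stably bearing CRE-bla were plated at 2,000 cells per well and rested 18 h. Compounds, positive controls or DMSO were added for 3 h at 37 C. LiveBLAzer B/G substrate was then loaded for 2 h at room temperature.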

Experiment [12] can be described thus: cAMP Responsive Elements (CRE) small molecule antagonists, cell-based qHTS assay (AID 1963591; active = well fitted inhibition curve with a large enough effect in the signal ratio in the repeat runs, not every such curve was filed as active; the % refers to the signal ratio). In a few lines:
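First, CRE-bla HEK293T cells settled 18 h at 37 C. Next, compound and 0.25 uM final NKH477 were applied for 3 h. Last, LiveBLAzer B/G substrate was loaded for 2 h at room temperature.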

For experiment [13], the target named is Beta-2 adrenergic receptor (Homo sapiens) (UniProt P07550). The experiment is described as follows: Adrenergic beta2 receptor (ADRB2) small molecule antagonists, cell-based qHTS assay (AID 1963592). Note: series mostly up to about 92 µM; nearly all actives have a fitted effect of over 50% in size. In a few lines:
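Assay format: CHO-ADRB2 cells, 18-20hr seeding at 37C/5% CO2, then compound plus 1nM isoproterenol agonist mix for 0.5hr RT. Homogeneous time-resolved fluorescence cAMP detection after 1hr, expressed as 665/615 nm ratio.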

The target is the same in experiment [14]. The experiment is described as follows: Adrenergic beta2 receptor (ADRB2) small molecule agonists, cell-based qHTS assay (AID 1963593).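 Note: CHO cells stably overexpressing human ADRB2.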 The gist of the method:
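CHO cells stably over-expressing ADRB2 were plated overnight at 37C, then dosed with compounds plus a stimulation mix containing 100uM IBMX and 25uM Ro-20-1724 for 0.5hr at room temperature. cAMP was measured by HTRF competition, 1hr.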

Experiment [15] concerns the target D(2) dopamine receptor (Homo sapiens) (UniProt P14416). The experiment is described as follows: Dopamine D2 receptor (DRD2) small molecule agonists, cell-based qHTS assay (AID 1963594). Note: nearly all actives have a fitted effect of over 35% in size. The gist of the method:
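cAMP accumulation in DRD2-HEK293 cells measured by HTRF after 1 h detection; compounds added 10 min before NKH477 (200nM […]) forskolin-analogue stimulation, 30 min at room temperature, with Ro20-1724 present at 0.1 mM final.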

Experiment [16] has the same target. The experiment is described as follows: Dopamine D2 receptor (DRD2) small molecule antagonists, cell-based qHTS assay (AID 1963595; active = well fitted inhibition curve with a large enough effect in the signal ratio in the repeat runs, with a control signal flat; the % refers to the signal ratio). In a few lines: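 Antagonist mode in DRD2-HEK293 cells: after compound addition with 0.1 mM Ro20-1724, cells received quinpirole (12 nM) and NKH477 (200 nM) for 30 min at room temperature; HTRF cAMP read after 1 h detection.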
The target in experiment [17] is 5-hydroxytryptamine receptor 2A (Homo sapiens) (UniProt P28223). The experiment is described as follows: 5-hydroxytryptamine receptor 2A (HTR2A) small molecule antagonists, cell-based qHTS assay (AID 1963586). Note: nearly all actives have a fitted effect of over 45% in size. The gist of the method:
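CHO cells stably expressing human HTR2A were plated for 18 h at 37 C, then loaded with calcium dye for 1 h. Compounds were preincubated 5 min at room temperature before DOI (4 nM solution) was added. Kinetic fluorescence was read for 3 min.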

The target is the same in experiment [18]. The experiment is described as follows: 5-hydroxytryptamine receptor 2A (HTR2A) small molecule agonists, cell-based qHTS assay (AID 1963587). Note: nearly all actives have a fitted effect of over 30% in size. In a few lines:
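Kinetic calcium-flux fluorescence (2 min, 1 sec intervals) after compound addition in agonist mode. HTR2A-CHO cells were cultured 18 h, then dye-loaded 1 h at 37 C.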

The target in experiment [19] is Muscarinic acetylcholine receptor M1 (Homo sapiens) (UniProt P11229). The experiment is described as follows: Cholinergic receptor muscarinic 1 (CHRM1) small molecule antagonists, cell-based qHTS assay (AID 1963588). Note: nearly all actives have a fitted effect of over 40% in size. The gist of the method:
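Compounds were tested at 15 concentrations in three independent runs. Dye-loaded CHRM1-CHO cells were exposed 5 min at room temperature before stimulation by acetylcholine added at 50nM. Intracellular calcium was read kinetically on FDSS for 3 min.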

The target is the same in experiment [20]. The experiment is described as follows: Cholinergic receptor muscarinic 1 (CHRM1) small molecule agonists, cell-based qHTS assay (AID 1963589). Note: nearly all actives have a fitted effect of over 35% in size. In a few lines: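 Homogeneous fluorescence calcium flux, agonist mode. Human M1-expressing CHO cells; compound dosed at 15 concentrations, three independent runs; signal sampled every 1 sec.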

Structures are written as SMILES. Unmarked numbers belong to inactive results. Inconclusive results are not listed. The source made the active and inactive calls. Unless noted, calls come from the whole dose curve.

Chain of Muscarinic acetylcholine receptor M1 (Homo sapiens) (P11229 whole entry, looked up): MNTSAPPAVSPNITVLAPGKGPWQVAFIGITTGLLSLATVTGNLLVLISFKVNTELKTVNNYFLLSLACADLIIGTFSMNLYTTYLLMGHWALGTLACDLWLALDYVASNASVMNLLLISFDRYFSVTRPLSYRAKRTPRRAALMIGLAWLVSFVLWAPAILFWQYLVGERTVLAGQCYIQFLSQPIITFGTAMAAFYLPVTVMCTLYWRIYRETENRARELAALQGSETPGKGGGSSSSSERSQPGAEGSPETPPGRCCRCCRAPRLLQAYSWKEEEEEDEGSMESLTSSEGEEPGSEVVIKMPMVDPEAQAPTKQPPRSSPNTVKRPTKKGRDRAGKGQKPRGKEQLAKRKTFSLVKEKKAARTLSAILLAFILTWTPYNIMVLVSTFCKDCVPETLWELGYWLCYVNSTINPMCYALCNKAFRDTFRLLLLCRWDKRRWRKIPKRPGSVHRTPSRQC
Chain of KiSS-1 receptor (Homo sapiens) (Q969F8 whole entry, looked up): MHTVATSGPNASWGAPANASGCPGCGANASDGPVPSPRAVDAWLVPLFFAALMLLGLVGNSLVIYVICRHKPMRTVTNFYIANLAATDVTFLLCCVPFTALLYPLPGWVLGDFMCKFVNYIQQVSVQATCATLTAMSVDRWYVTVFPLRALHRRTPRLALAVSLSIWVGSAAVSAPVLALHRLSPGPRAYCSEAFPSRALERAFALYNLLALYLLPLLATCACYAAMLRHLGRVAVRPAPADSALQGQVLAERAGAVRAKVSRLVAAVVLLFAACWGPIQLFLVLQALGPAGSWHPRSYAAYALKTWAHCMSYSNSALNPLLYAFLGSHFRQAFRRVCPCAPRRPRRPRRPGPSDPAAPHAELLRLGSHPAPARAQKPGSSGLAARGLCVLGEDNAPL
Chain of D(2) dopamine receptor (Homo sapiens) (P14416 whole entry, looked up): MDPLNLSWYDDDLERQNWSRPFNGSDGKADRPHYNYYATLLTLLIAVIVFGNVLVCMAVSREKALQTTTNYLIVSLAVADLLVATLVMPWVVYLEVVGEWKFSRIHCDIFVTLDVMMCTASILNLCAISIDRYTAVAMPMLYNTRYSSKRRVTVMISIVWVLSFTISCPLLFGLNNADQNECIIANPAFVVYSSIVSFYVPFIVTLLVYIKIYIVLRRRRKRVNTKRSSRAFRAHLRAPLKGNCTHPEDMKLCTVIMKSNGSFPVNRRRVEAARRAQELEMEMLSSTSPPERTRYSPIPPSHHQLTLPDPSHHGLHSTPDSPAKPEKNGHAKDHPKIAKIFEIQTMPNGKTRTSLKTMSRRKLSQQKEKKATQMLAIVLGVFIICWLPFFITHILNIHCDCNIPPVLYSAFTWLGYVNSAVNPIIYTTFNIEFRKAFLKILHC
Chain of Beta-2 adrenergic receptor (Homo sapiens) (P07550 whole entry, looked up): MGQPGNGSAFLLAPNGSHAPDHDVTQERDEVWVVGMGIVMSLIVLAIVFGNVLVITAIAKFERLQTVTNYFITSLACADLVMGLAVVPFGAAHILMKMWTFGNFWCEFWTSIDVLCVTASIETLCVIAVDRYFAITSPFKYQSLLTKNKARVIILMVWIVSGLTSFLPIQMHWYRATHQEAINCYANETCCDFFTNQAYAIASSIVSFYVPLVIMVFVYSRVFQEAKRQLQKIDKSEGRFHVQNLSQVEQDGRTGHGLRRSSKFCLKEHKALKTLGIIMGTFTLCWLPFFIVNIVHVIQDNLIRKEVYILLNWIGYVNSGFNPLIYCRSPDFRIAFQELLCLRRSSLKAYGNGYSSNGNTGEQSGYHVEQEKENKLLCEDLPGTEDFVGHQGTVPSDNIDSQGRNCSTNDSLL
Chain of 5-hydroxytryptamine receptor 2A (Homo sapiens) (P28223 whole entry, looked up): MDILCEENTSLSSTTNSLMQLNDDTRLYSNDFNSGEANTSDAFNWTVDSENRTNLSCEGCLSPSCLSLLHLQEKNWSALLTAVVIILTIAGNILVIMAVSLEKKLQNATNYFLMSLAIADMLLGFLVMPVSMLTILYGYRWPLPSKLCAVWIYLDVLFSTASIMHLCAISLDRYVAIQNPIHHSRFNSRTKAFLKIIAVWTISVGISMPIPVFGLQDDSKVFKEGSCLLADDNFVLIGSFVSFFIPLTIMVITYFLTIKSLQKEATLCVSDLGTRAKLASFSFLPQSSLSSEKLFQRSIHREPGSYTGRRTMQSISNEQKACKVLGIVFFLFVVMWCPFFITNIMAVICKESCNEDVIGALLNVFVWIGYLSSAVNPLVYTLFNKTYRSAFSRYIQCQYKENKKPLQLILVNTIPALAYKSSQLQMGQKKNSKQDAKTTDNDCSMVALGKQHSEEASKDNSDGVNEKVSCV

For the compound `CN(C)CCC[C@@]1(c2ccc(F)cc2)OCc2cc(C#N)ccc21`, the Potency result in experiment [1], in experiment [2], in [5], in experiment [6], in experiment [7] and in experiment [8] was “inactive” throughout. Further, the Potency entry in [9], in experiment [10], in [11], in [12], in experiment [13] and in [14] was “inactive” each time. For the same compound, the Potency entry in [15] and in experiment [16] was “inactive” in each case. Further, the result in experiment [3] and in experiment [4] was inactive.
Regarding `O=C(O)c1cccc(C(=O)O)c1C(=O)O`, the Potency result in experiment [1], in experiment [2], in [5], in [6], in experiment [7] and in [8] was “inactive” each time. In addition, the Potency entry in [9], in experiment [10], in experiment [17], in experiment [18], in experiment [19] and in [20] was “inactive” throughout. The Potency entry in experiment [11], in experiment [13], in experiment [15] and in experiment [16] was “inactive” in each case. Further, the result in [3] and in experiment [4] was inactive.
Turning to `CC(C)(C(=O)c1cccnc1)c1cccnc1`, the Potency entry in experiment [1], in experiment [2], in [5], in experiment [6], in experiment [7] and in experiment [8] was “inactive” each time. For the same compound, the Potency result in [9], in experiment [10], in experiment [11], in [12], in experiment [13] and in experiment [15] was “inactive” each time. For the same compound, the Potency result in experiment [16] is “inactive”. Also, the result in [3] and in [4] was inactive.
Consider `C=CC(=O)OCC(O)COc1ccccc1` (stereo unspecified), for which the values for the Potency in experiment [1] and in experiment [2] were 61.1 µM (active) and 68.6 µM (active), respectively. Also, the result in [3] and in experiment [4] was inactive. The Potency entry in experiment [5], in experiment [6], in experiment [7], in experiment [8], in experiment [9] and in [17] was “inactive” throughout. The Potency result in experiment [18], in experiment [19], in [20], in [13] and in experiment [15] was “inactive” in each case.
On to `O=C(O)c1cccc(C(=O)O)n1`, for which the Potency entry in [1], in [2], in experiment [5], in experiment [6], in experiment [7] and in experiment [8] was “inactive” in each case. Further, the Potency entry in experiment [9], in experiment [10], in [17], in [18], in experiment [19] and in experiment [11] was “inactive” throughout. For the same compound, the Potency result in experiment [12] and in [13] was “inactive” each time. For the same compound, the result in experiment [3] and in [4] was inactive.
Turning to `CN1CC(=O)NC1=N`, the Potency result in experiment [1], in experiment [2], in experiment [5], in experiment [6], in experiment [7] and in experiment [8] was “inactive” each time. For the same compound, the Potency result in experiment [9], in experiment [10], in [17], in experiment [18], in experiment [19] and in experiment [20] was “inactive” throughout. The Potency entry in [11], in [13], in [15] and in experiment [16] was “inactive” throughout. Besides, the outcome in [3] and in [4] was inactive.
Turning to `CCN(CC)C(C)=O`, the Potency result in experiment [1], in experiment [2], in [5], in experiment [6], in experiment [7] and in experiment [8] was “inactive” in each case. For the same compound, the Potency entry in experiment [9], in experiment [10], in [17], in [18], in experiment [19] and in [20] was “inactive” each time. The Potency entry in experiment [12], in experiment [13], in experiment [15] and in [16] was “inactive” in each case. Moreover, the outcome in [3] and in experiment [4] was inactive.

(Values after PubChem BioAssay (Tox21).)
